According to PubChem BioAssay AID720519 (National Center for Advancing Translational Sciences (NCATS), 2013):
Inconclusive results are not listed. A number with no mark means an inactive call. Active and inactive are the calls of the source. The call rests on the fitted dose curve; in most records, active means well fitted activation curve with a large enough effect; inconclusive means small, poorly fitted or top-dose-only effect; inactive means flat fitted curve, though single readings scatter.

Experiment: qHTS for Inhibitors of Cell Surface uPA Generation: Confirmatory Assay for Cherry-picked Compounds; on inhibition: 0% is about no effect
Conditions: cell surface uPA activity generation, qHTS confirmation; series mostly up to 115 µM; inhibition: at the top concentration
Method in brief: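 RAW 264.7 cells at 4000/well, incubated overnight, then treated with compounds. After 24 h at 37 C, viability was read by ATPlite luminescence. An increase in signal indicates blocked uPA-dependent LF entry.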
Potency means the concentration at half of the fitted maximal effect.

SMILES | inhibition [%] | Potency
O=C(c1ccco1)N1CCN(c2ncccn2)CC1 | -1.83 | –
O=C(CNS(=O)(=O)c1ccc(F)cc1)Nc1ccccc1 | -1.01 | –
Cc1ccsc1/C=C(\C#N)C(=O)NC1CCS(=O)(=O)C1 (stereo not drawn) | -1.74 | –
COc1cc2c(cc1OC)CN(C(=O)c1ccc(-c3ccccc3)cc1)CC2 | -3.75 | –
Cc1ccc(/C=N/NC(=O)c2ccc3nc[nH]c3c2)s1 | -2.96 | –
CCN1CCN(C(c2ccccc2)c2nnnn2Cc2ccc3c(c2)OCO3)CC1 (stereo not drawn) | 2.01 | –
O=C(CCN1CCN(c2ccccc2F)CC1)Nc1ccc(F)cc1 | -3.33 | –
COc1cccc(C(=O)NCc2ccc3[nH]c(C)cc3c2)c1 | -1.27 | –
CN1CCN(C2=Nc3ccccc3Oc3ccc(Cl)cc32)CC1 | 0.247 | –
Cc1cccc(C(=O)NC2CCN(CC(=O)N3CCOCC3)CC2)c1 | -1.99 | –
COc1cccc(-n2c(SCC(=O)Nc3cc(C)on3)nc3c([nH]c4ccccc43)c2=O)c1 | 10.4 | –
CCOc1ccccc1N(CC(=O)Nc1ccc(OC)cc1)S(=O)(=O)c1ccccc1 | 0.111 | –
CCn1c(SC(C)C(=O)NC2CCCC2)nc2cc(S(N)(=O)=O)ccc21 (stereo not drawn) | 6.22 | –
CN(C)CCNC(=O)Nc1ccc([N+](=O)[O-])cc1 | -1.38 | –
CCn1c(=O)cc(C(=O)OC)sc1=Nc1ccc(F)c(F)c1 | -3.55 | –
CC(C)C(NC(=O)Cc1ccccc1)C(=O)N1CCN(c2cccc(Cl)c2)CC1 (stereo not drawn) | -3.76 | –
COc1ccc(C(=O)N[C@H](C(=O)NCc2cccs2)C(C)C)cc1 | -1.65 | –
CCc1ccc(NC(=O)Cn2cnc([N+](=O)[O-])c2)cc1 | -1.53 | –
C/C=C(/C(=C/C)c1ccc(O)cc1)c1ccc(O)cc1 | -3.36 | –

SMILES | inhibition [%] | Potency
CC1=CC(C)(C)N2C(=O)C3(NCCc4c3[nH]c3ccccc43)c3cc(C)cc1c32 (stereo not drawn) | – | 2330 nM (active)
Cc1[nH]c(=O)[nH]c(=O)c1S(=O)(=O)N1CCCc2ccccc21 | -1.5 | –
CCN(c1ccc(OC)cc1)S(=O)(=O)c1ccc2c(c1)NC(=O)CS2 | -2.56 | –
O=C(Cc1ccc(Cl)cc1)NC(=S)Nc1ccccc1O | 2.56 | –
CN(C(=O)CCn1c(=S)oc2ccccc21)c1ccc(F)cc1 | 1.34 | –
CCCN1CCN(C2CCCCC2NS(=O)(=O)c2ccc(Cl)cc2)CC1 (stereo not drawn) | 11.2 | –
Cc1cccc(NC(=O)C2CCCN(S(=O)(=O)c3cccc4cccnc34)C2)c1 (stereo not drawn) | -1.96 | –
Cc1ccc(N2C(=O)c3ccccc3C2(O)c2ccccc2)cc1 (stereo not drawn) | -1.52 | –
COC(=O)CCSCC(=O)N1N=C(c2ccc(OC)cc2)CC1c1cccc(OC)c1OC (stereo not drawn) | -3.06 | –
CCOC(=O)C1CCN(C(=O)COC(=O)c2c(C)c(CC)nc3ccccc23)CC1 | -3.11 | –
COc1ccc(CCNC(=O)Cn2cccc2C(=O)c2ccccc2)c(OC)c1 | -2.23 | –
COc1cc(/C=C(/C#N)C(=O)Nc2ccccc2)ccc1OCc1ccc(C(=O)O)cc1 | -0.128 | –
C[C@H](CO)N1C[C@H](C)[C@H](CN(C)S(=O)(=O)c2cn(C)cn2)Oc2ccc(NC(=O)Nc3ccc(C(F)(F)F)cc3)cc2CC1=O | 0.623 | –
COc1ccc2nc(SC(C)C(=O)NC3(C#N)CCCCC3)[nH]c2c1 (stereo not drawn) | -2.91 | –
Cc1ccc(NC2CCCN(C(=O)Cc3nonc3C)C2)cc1C (stereo not drawn) | -0.6 | –
O=C1N[C@@H](Cc2c[nH]c3ccccc23)C(=O)N[C@H]1Cc1ccccc1 | 1.15 | –
COCCNC(=O)COCc1cc(-c2ccc3c(c2)OCO3)on1 | -2.16 | –
CCn1c(CNc2ccc(F)cc2)nnc1SCC(=O)Nc1ccccc1OC | -2.14 | –
CCN(C(=O)CSc1ncnc2sccc12)c1c(N)n(Cc2ccccc2)c(=O)[nH]c1=O | 0.737 | –
